High-throughput results deposited in PubChem by several laboratories.
The list is not random: actives were taken first. Their share in the collection is about 0.44%.
PolyA inh: polyadenylation inhibitors in yeast reporter cells, primary screen, luminescence, S. cerevisiae; S. cerevisiae SKY197-pL101 polyadenylation reporter, beta-gal luminescence; efflux-impaired pdr1/pdr3 knockout yeast; score 100 = 6 SD above DMSO; activity score, % at 12 µM; hit rate 0.02% among 300,000;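 active means lowest replicate activity score at least 50, where 100 means six control SD above control mean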;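 further: yeast exposed to compound for 9 h at 30 °C; higher score means more reporter readthrough which indicates perturbed polyadenylation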
ABCB6 inh MLPCN: ABCB6 transporter inhibitors, primary screen, K562-ABCB6 cells, flow cytometry, MLPCN library; ATP-binding cassette sub-family B member 6 (Homo sapiens), Q9NP58; K562-ABCB6 porphyrin accumulation, 1 h; active compounds read low; fluorescence ratio to DMSO, % at 10 µM; hit rate 0.19% among 360,000; AID 602162, 2011;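 active means fluorescence ratio to DMSO below 75%, the collection mean minus 3 SD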;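 further: signal is porphyrin accumulated inside mitochondria; 100% equals median channel fluorescence of DMSO control wells; lower ratio means ABCB6 inhibition with less porphyrin fluorescence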
VLA-4 inh: inhibition in human VLA-4 binding assay, primary screen, VLA-4 allosteric modulator project, MLPCN library, flow cytometry, VLA-4 expressing cells; Integrin alpha-4 (Homo sapiens), P13612; ligand binding flow cytometry; inhibition, % (about 7 µM as worked out from the volumes in the protocol); hit rate 0.2% among 330,000; in the data active means inhibition above about 50%
GASC-1 inh: inhibitors of GASC-1 histone demethylase, primary screen, biochemical, fluorescence, DELFIA europium; hit rate 0.069% among 330,000; Lysine-specific demethylase 4C (Homo sapiens), Q9H3R0; inhibition, % at 2.35 µM; GST-JMJD2C(1-420) H3K9me3 demethylation;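 active means more than half of a compound's replicate wells show inhibition beyond 50%, single wells judged on their own value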;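 further: signal counts dimethyl H3K9 product captured on neutravidin plate; 0% = median of DMSO wells and 100% = 0.3 times that DMSO median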
Target sequence (Q9H3R0 1-420 limits assumed): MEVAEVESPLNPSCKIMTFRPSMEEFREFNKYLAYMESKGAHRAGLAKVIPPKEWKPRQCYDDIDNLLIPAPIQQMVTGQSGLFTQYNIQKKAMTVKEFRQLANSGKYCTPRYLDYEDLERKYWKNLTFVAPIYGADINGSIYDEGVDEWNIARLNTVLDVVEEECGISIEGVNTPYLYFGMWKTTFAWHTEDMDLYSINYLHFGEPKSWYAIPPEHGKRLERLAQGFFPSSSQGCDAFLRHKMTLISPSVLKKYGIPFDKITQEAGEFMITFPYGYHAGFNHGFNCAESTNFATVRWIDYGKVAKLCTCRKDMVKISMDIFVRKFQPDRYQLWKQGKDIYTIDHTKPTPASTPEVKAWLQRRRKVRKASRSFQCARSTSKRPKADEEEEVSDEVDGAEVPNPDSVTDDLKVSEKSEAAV
VLA-4 allo CP: retest of VLA-4 allosteric modulators, confirmation, cell-based, cherry-picked plates, U937, HUTS-21 LIBS antibody; hit rate 2% among 1,300; inhibition, % at 6.7 µM; U937 cells, HUTS-21 LIBS mAb binding, flow cytometry; LDV ligand present at threefold Kd; shares compounds with VLA-4 inh; AID 2813, 2010; in the data active means inhibition above about 40%;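 further: 0% = ligand without compound and 100% = no ligand background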
ABCB6 inh CP1: ABCB6 transporter inhibitors, confirmation, K562-ABCB6 cells, flow cytometry, cherry pick 1; shares compounds with ABCB6 inh MLPCN; K562-ABCB6 porphyrin accumulation, 1 h; active compounds read low; ratio response (% of DMSO), % at 10 µM; 700 tested, under 10 active; AID 602430, 2012;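 active means repeat-averaged ratio response below 75% of DMSO, the collection mean minus 3 SD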;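 further: median porphyrin fluorescence at 575 nm with 488 nm excitation from mitochondria; lower ratio means less porphyrin signal so ABCB6 inhibition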
Starred values were filed as active, the others as inactive.

How did COc1ccccc1-c1oc2ccccc2c1C#CC1(N)CCCCC1 do in these assays?
ABCB6 inh MLPCN: 94.0; VLA-4 inh: 18.9; GASC-1 inh: 10.1

What do the screens show for `COc1cccc2cc(C(=O)NCCN3CCOCC3)c(=O)oc12`?
PolyA inh: 11.7; ABCB6 inh MLPCN: 100.0; VLA-4 inh: 40.6; GASC-1 inh: 4.7; VLA-4 allo CP: -18.3

How did COc1ccc(C(C)=O)cc1COC(=O)CNC(=O)c1cc(C)cc(C)c1 do in these assays?
PolyA inh: 14.0; ABCB6 inh MLPCN: 106.0; VLA-4 inh: 52.9*; GASC-1 inh: 3.0; VLA-4 allo CP: -4.8

Results for CCCCNc1oc(-c2ccc(OC)cc2)nc1S(=O)(=O)c1ccccc1 ?
PolyA inh: 19.8; ABCB6 inh MLPCN: 69.0*; VLA-4 inh: 10.3; GASC-1 inh: -7.5; ABCB6 inh CP1: 99.0

Results for O=C(CN1CCC(N2CCCCC2)CC1)N1CCCc2ccccc21 ?
PolyA inh: 2.6; ABCB6 inh MLPCN: 99.0; VLA-4 inh: 7.6; GASC-1 inh: -0.9

How did CNC(=O)C(=O)Nc1c(C)cc(C)cc1C do in these assays?
PolyA inh: 19.4; ABCB6 inh MLPCN: 103.0; VLA-4 inh: 43.1; GASC-1 inh: -1.6; VLA-4 allo CP: -3.6

How did CC1(C(=O)NS(=O)(=O)c2cccs2)CCN1C(=O)C1(c2ccccc2)CCCC1 (stereo not drawn) do in these assays?
ABCB6 inh MLPCN: 72.0*; ABCB6 inh CP1: 96.0

How did Cc1ccccc1CNC(=O)CC1C(=O)NCCN1CC1CCCCC1 (stereo not drawn) do in these assays?
PolyA inh: 2.2; ABCB6 inh MLPCN: 103.0; VLA-4 inh: 1.0; GASC-1 inh: 2.9

Results for O=c1c2c(-c3cccs3)csc2ncn1-c1ccccc1 ?
PolyA inh: -16.6; ABCB6 inh MLPCN: 47.0*; VLA-4 inh: 0.9; GASC-1 inh: -3.5; ABCB6 inh CP1: 97.0

What do the screens show for `CCOc1ccc(S(=O)(=O)Nc2cccnc2)cc1`?
PolyA inh: 1.1; ABCB6 inh MLPCN: 89.0; VLA-4 inh: 8.2; GASC-1 inh: -3.8

What do the screens show for `Cc1ccc2nc3c(cc2c1)c(C)nn3-c1ccccc1`?
PolyA inh: -7.8; ABCB6 inh MLPCN: 99.0; VLA-4 inh: -13.1; GASC-1 inh: 17.1

What do the screens show for `O=S(=O)(c1ccc2nc(-c3ccccc3)[nH]c2c1)N1CCN(c2cccc(Cl)c2)CC1`?
PolyA inh: -1.4; ABCB6 inh MLPCN: 58.0*; VLA-4 inh: -1.2; GASC-1 inh: 0.0; ABCB6 inh CP1: 101.0

How did O=C(NNC(=O)C1CCN(S(=O)(=O)c2c(Cl)cccc2Cl)CC1)c1ccccc1O do in these assays?
PolyA inh: -0.4; ABCB6 inh MLPCN: 95.0; VLA-4 inh: 16.8; GASC-1 inh: 15.5

What do the screens show for `CC(=O)c1cccc(-c2ccnc3c2CC(C(=O)Nc2ccc4c(c2)OCO4)O3)c1` (stereo not drawn)?
ABCB6 inh MLPCN: 98.0; ABCB6 inh CP1: 102.0

Results for O=C(COC(=O)c1ncc(Cl)c(Cl)c1Cl)c1ccc(Cl)s1 ?
PolyA inh: 6.5; ABCB6 inh MLPCN: 72.0*; VLA-4 inh: -5.8; GASC-1 inh: -2.4; ABCB6 inh CP1: 98.0

How did COc1ccc(-c2cc(C(=O)N3CCN(c4cccc(C)c4C)CC3)c3ccccc3n2)cc1OC do in these assays?
PolyA inh: -9.7; ABCB6 inh MLPCN: 96.0; VLA-4 inh: -7.7; GASC-1 inh: -0.5; VLA-4 allo CP: -1.6

How did CC1CC(C)CN(C(=O)CCc2nnc3ccc(N4CCCCC4)nn23)C1 (stereo not drawn) do in these assays?
PolyA inh: 7.8; ABCB6 inh MLPCN: 97.0; VLA-4 inh: -8.4; GASC-1 inh: 38.9; ABCB6 inh CP1: 98.0

What do the screens show for `Cc1nn(CC(=O)Nc2ccc(C(=O)N(C)C)cc2)c(=O)c2ccccc12`?
PolyA inh: 4.6; ABCB6 inh MLPCN: 100.0; VLA-4 inh: 51.4*; GASC-1 inh: 8.1; VLA-4 allo CP: -1.4

What do the screens show for `O=C1NC[C@H](Cc2ccccc2)N(C[C@H]2CCCN2C[C@H](Cc2ccccc2)N2C[C@H](Cc3ccc(O)cc3)N(CC3CCCCCC3)C(=O)C2=O)C1=O`?
ABCB6 inh MLPCN: 107.0

How did COc1ccc2c(c1OC)C(=O)N(c1ccc3c(c1)CCC3)C2=O do in these assays?
PolyA inh: 0.8; ABCB6 inh MLPCN: 63.0*; VLA-4 inh: -7.2; GASC-1 inh: 12.2; ABCB6 inh CP1: 98.0

What do the screens show for `COc1ccc(OC)c(C(=O)COC(=O)CNC(=O)C2CCCCC2)c1`?
PolyA inh: -0.3; ABCB6 inh MLPCN: 102.0; VLA-4 inh: 60.1*; GASC-1 inh: 6.5; VLA-4 allo CP: -7.5

How did Cn1c(Sc2ccc(C(F)(F)F)cc2[N+](=O)[O-])nnc1-c1ccccc1 do in these assays?
PolyA inh: -17.2; ABCB6 inh MLPCN: 90.0; VLA-4 inh: 15.3; GASC-1 inh: -2.6

Results for O=C(COC(=O)c1ccc(O)cc1)NCCC1=CCCCC1 ?
PolyA inh: 22.6; ABCB6 inh MLPCN: 96.0; VLA-4 inh: 60.7*; VLA-4 allo CP: 5.4

What do the screens show for `CCC(=O)Nc1ccc(N2CCN(C(=O)c3ccccc3C)CC2)cc1`?
PolyA inh: 14.6; ABCB6 inh MLPCN: 65.0*; VLA-4 inh: 8.4; GASC-1 inh: 4.7; ABCB6 inh CP1: 98.0

Results for O=C(CSc1ccc2nnc(-c3cccc(F)c3)n2n1)NCC1CCCO1 (stereo not drawn) ?
PolyA inh: 6.4; ABCB6 inh MLPCN: 100.0; VLA-4 inh: -2.5; GASC-1 inh: 17.4

What do the screens show for `Cc1ccccc1C(=O)N1CCC(C(=O)Nc2ccccn2)CC1`?
PolyA inh: -10.7; ABCB6 inh MLPCN: 96.0; VLA-4 inh: 51.4*; GASC-1 inh: 9.6; VLA-4 allo CP: -1.4

Results for CCC(C)[C@H](NC(=O)NCc1cccc(OC)c1)C(=O)OC (stereo partly drawn) ?
PolyA inh: -17.1; ABCB6 inh MLPCN: 96.0; VLA-4 inh: -14.2; GASC-1 inh: 10.5

How did COc1ccc(N2CCN(C(=O)CCCCCn3c(=S)[nH]c4ccc(N5CCOCC5)cc4c3=O)CC2)cc1 do in these assays?
ABCB6 inh MLPCN: 73.0*; ABCB6 inh CP1: 96.0

How did CC(=O)Nc1ccc(-c2ccnc3c2CC(C(=O)Nc2ccccc2)O3)cc1 (stereo not drawn) do in these assays?
ABCB6 inh MLPCN: 101.0; ABCB6 inh CP1: 95.0

How did COc1ccc(C(C)=O)cc1COC(=O)CCNS(=O)(=O)c1ccc(C)cc1 do in these assays?
PolyA inh: -5.9; ABCB6 inh MLPCN: 95.0; VLA-4 inh: 21.0; GASC-1 inh: -1.9

What do the screens show for `COc1ccc(NC(=O)C2Cc3c(-c4cccc(NC(C)=O)c4)ccnc3O2)cc1` (stereo not drawn)?
ABCB6 inh MLPCN: 102.0; ABCB6 inh CP1: 103.0

Results for CSCCC(NC(=O)c1ccccc1Br)C(=O)NNC(=O)c1ccncc1 (stereo not drawn) ?
ABCB6 inh MLPCN: 96.0; VLA-4 inh: -9.0; GASC-1 inh: 3.6
